This is one part of a sample in which hits are shown more often than they occur.
TTR transcr act – activators of transthyretin transcription | activation, % at 16.7 µM | hit rate 1.3% among 92,000 | SH-SY5Y TTR promoter Gaussia luciferase, luminescence; 100% = recombinant luciferase protein wells;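 active means activation above the mean of all tested compounds plus 3 SD, cut at about 9.5% in these data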;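 further: cells exposed to compounds for one day before reading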
TTR inh HuH7 – counter-screen for TTR activators: TTR transcription inhibitors in HuH7 cells; HuH7 TTR promoter-Gaussia luciferase reporter, luminescence; inhibition, % at 16.7 µM; AID 1117279; shares compounds with TTR transcr act; hit rate 4% among 1,100;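 active means average inhibition above the solvent-only control wells' mean plus 3 SD, cut at about 15% in these data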;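 further: inhibitors lower well luminescence so higher value means more inhibition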
TTR act confirm – human TTR transcription activation, confirmation. shares compounds with TTR transcr act. SHSY5Y TTR promoter Gaussia luciferase, luminescence; 100% = purified Lucia enzyme wells, no cells. activation, % at 16.7 µM. 1,100 tested, under 10 active. AID 1117280;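 active means mean activation above a set limit taken from the earlier primary screen, cut at about 11% in these data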
Large screens that a line does not name were inactive (follow-up assays come after a bar, where shown).

N#C/C(=C\c1cccc(Br)c1)C(=O)N1CCCCC1	none
Cc1ccccc1CNC1CCC12CCC(c1ccccc1)CC2 (stereo not given)	none
CCCn1c(=N)n(CC(=O)c2cccs2)c2ccccc21	none
CCC1CCc2sc(C(=O)Nc3cc(S(=O)(=O)N4CCOCC4)ccc3OC)cc2C1 (stereo not given)	none
CCOC(=O)N1CCN(c2cc(=O)n(-c3ccc(OC)cc3)c(=O)[nH]2)CC1	TTR transcr act 9.7 | TTR inh HuH7 inactive | TTR act confirm inactive
Cc1ccc(/C=C(\C#N)C(=O)NCC2CCCO2)o1 (stereo not given)	none
O=C(NCc1ccc(Cl)cc1)c1csc(-c2cccnc2)n1	none
CC(C)CCN1NC2(CCCC(C)C2)NC1=S (stereo not given)	TTR transcr act 13.4 | TTR inh HuH7 inactive | TTR act confirm inactive
CC1(C)C=C2C(N(CC3CC3)C(=N)N2C(=O)OCc2ccccc2)n2c(=O)n(-c3ccccc3)c(=O)n21 (stereo not given)	none
O=C(c1nc2nc(-c3ccccc3)cc(C(F)(F)F)n2n1)N1CCCCC1	TTR transcr act 11 | TTR inh HuH7 inactive | TTR act confirm inactive
C#CCOCCOCCOCCNc1nc(N2CCN(C(=O)Cn3cc(CCCCN)nn3)CC2)nc(N2CCN(C(=O)[C@H]([C@@H](C)CC)n3cc(CCCN=C(N)N)nn3)CC2)n1	none
C[C@H]1CN(S(=O)(=O)C(C)(C)C)[C@H](CCO)/C1=C\CCO	none
O=C(NCc1ccco1)O[C@@H]1CC[C@@]23CCCN2C(=O)CCC[C@H]3C1	none
CCCC(=O)NNC(=O)c1ccoc1C	TTR transcr act 16.8 | TTR inh HuH7 inactive | TTR act confirm inactive
COc1ccc(CN2C(=O)c3ccnn3CC2(C)c2nnnn2-c2c(C)cccc2C)cc1 (stereo not given)	none
Cc1ccccc1C(=O)c1ccccc1C(=O)c1ccccc1	none
CC(=O)c1cccc(NC(=O)C2Cc3c(-c4ccccc4)ccnc3O2)c1 (stereo not given)	none
Cc1nnc(SCc2ccc(Cl)cc2)nc1/C=C/N(C)C	TTR transcr act 9.7 | TTR inh HuH7 17.2 | TTR act confirm inactive
Cc1csc(NC(=O)c2ccccc2)n1	none
COc1cccc(N(C)C(=O)[C@@H](C2CC2)[C@@H](O)c2ccc3ccccc3c2)c1	none
c1ccc(-c2nc3c(ccc4ccccc43)[nH]2)nc1	none
Cc1ccc(NC(=O)N(Cc2cccs2)Cc2cc3cc4c(cc3[nH]c2=O)OCO4)cc1	none
O=C1CCC[C@H]2C[C@H](NCc3cccc(Cl)c3)CC[C@]23CCCN13	none
COC(=O)[C@]12CCCCC=C1N(Cc1ccc(OC)cc1)C(=O)[C@@H]2CC(=O)NCc1ccc(OC)c(OC)c1	none
O=C(OCc1cn(Cc2cc(F)ccc2F)nn1)N1CCOCC1	none
Cc1ccc(N(CC(=O)NC(C)(C)C)C(=O)CCC(=O)Nc2nccs2)cc1C	TTR transcr act 9.7 | TTR inh HuH7 inactive | TTR act confirm inactive
O=C(OCc1ccccc1)[C@H](Cc1ccccc1)NC(=O)[C@@H]1CC=C[C@@H]2CCN(Cc3ccccc3)C(=O)[C@@H]21	none
O=C(C[n+]1ccccc1)Nc1ccccc1	none
COCCN(CC(=O)NCC1CCCO1)C(=O)CCC(=O)Nc1cc(C)ccn1 (stereo not given)	none
C#CCN1C(=O)[C@]2(NCCc3c2[nH]c2ccc(OC)cc32)c2ccccc21	none
Cn1c(=O)c2c(ncn2CC(O)CNc2ccc(F)cc2)n(C)c1=O (stereo not given)	TTR transcr act 15.6 | TTR inh HuH7 inactive | TTR act confirm inactive
COC(=O)c1ccc(Cn2ccc3ccc(-c4ccc5ccn(Cc6ccc(C(=O)OC)cc6)c5c4)cc32)cc1	none
O=C(NNC(=O)c1cccc(Br)c1)C(=O)N1CCCCC1	TTR transcr act 9.9 | TTR inh HuH7 inactive | TTR act confirm inactive
O=c1cc(N2CCN(c3cccc(Cl)c3Cl)CC2)[nH]c(=O)n1C1CCCCC1	none
Cc1cc(C)n(CC(O)COc2cccc(OCC(O)Cn3nc(C)cc3C)c2)n1 (stereo not given)	none
Cn1nnnc1-c1cc(Br)ccc1NC(=O)c1ccccc1	TTR transcr act 10.4 | TTR inh HuH7 inactive | TTR act confirm inactive
c1ccc(-c2ccc(-c3ccccn3)s2)nc1	none
COc1ccc(N=Cc2c[nH][nH]c2=O)cc1	none
CCCCCCCC(=O)N[C@H]1CC[C@@]23CCCN2C(=O)CCC[C@H]3[C@H]1C	none
Cc1cccc(NC(=O)CN(CC2CCCO2)C(=O)c2oc3ccc(F)cc3c2C)c1C (stereo not given)	none
CCCCCn1nnnc1C1(C)Cn2nccc2C(=O)N1Cc1ccco1 (stereo not given)	none
CCCCOc1ccc(C(=O)NC2CCCCN(Cc3ccc(C)cc3)C2=O)cc1 (stereo not given)	none
O=C(NNC1CC(=O)N(c2ccc(Cl)cc2)C1=O)c1ccccn1 (stereo not given)	none
COC(=O)[C@]12C[C@H](CC(=O)NCCC(C)C)C(=O)N(Cc3cccc4ccccc34)C1=C[C@H](C(C)(C)C)O[C@@H]2C	none
CCOc1ccc(CCNC(=O)c2cc(-c3ccccc3)c(N3CCOCC3)s2)cc1OC	none
CC(C)CC1CCCC12NC(=O)NC2=O (stereo not given)	none
COc1ccc(C(=O)O/N=C(\N)Cc2cccs2)cc1OC	none
COc1ccc(CCN=C(N)NS(=O)(=O)c2ccc(C)c(C)c2)cc1OC	none
CCCc1nc2ccc(C(=O)OC)cn2c1Cc1cccc(F)c1	none
Cc1cc(N2CCOCC2)nc2ccc(NC(=O)C3CCCCC3)cc12	none
Cc1ccccc1C(=O)NC1CCCCN(C(C)C)C1=O (stereo not given)	none
C=CC(=O)NC1CCCCN(CC)C1=O (stereo not given)	none
CNc1nc(N)c([N+](=O)[O-])c(Nc2cccc(Br)c2)n1	none
CCC(=O)Nc1nnc(-c2ccco2)o1	none
CN1C(=O)CSc2ccc(NC(=O)N3CCc4ccccc43)cc21	none
O=C(NNc1nc2ccccc2nc1C(F)(F)F)c1ccccc1	TTR transcr act 10.3 | TTR inh HuH7 inactive | TTR act confirm inactive
Cc1cc(C)n(CCOc2ccc(Br)cc2)n1	TTR transcr act 10.1 | TTR inh HuH7 inactive | TTR act confirm inactive
CCCCCCCC(=O)NC1=NC(=O)C(C)(C)S1	TTR transcr act 13 | TTR inh HuH7 inactive | TTR act confirm inactive
CC1CCC2(CC1)CCC2NCc1ccc(Cl)c(Cl)c1 (stereo not given)	none
O=C(NCc1ccc(F)cc1)c1cc(S(=O)(=O)N2CCCCC2)c[nH]1	none
COc1cc(NC(=O)c2[nH]c(C)c(C(C)=O)c2C)c(OC)cc1Cl	none
C[C@H]1[C@@H](OC(=O)N2CCCC2)CC[C@@]23CCCN2C(=O)CCC[C@@H]13	none
CCOc1ccc(CCNC(=O)Cc2ccccc2)cc1OCC	none
COC(=O)Cn1c2ccccc2c(=O)n1C(C)C	none
c1ccc(CN2CCN(c3ncnc4sccc34)CC2)cc1	none
